The source made the active and inactive calls. The calls were made as follows: active = hit-call score of the fitted dose curve at least 0.9, where 1 is the maximum; inactive = score below 0.9.
Tests used:
[1] = CCTE_Padilla_ZF_Score.General: CCTE's 144 Hour Post-fertilization zebrafish Assay Score for General Malformation, Padilla Lab (AID 2284411)
Summary of the method: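 Wild-type zebrafish embryos were plated singly at 6-8 hpf in 10% Hanks' and exposed in sealed wells at 26C until rinsed on 5 dpf. At 6 dpf two blinded assessors scored mortality, hatching and malformations by stereomicroscopy; gain-of-signal versus DMSO.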

[2] = CCTE_Padilla_ZF_Score.Tail: CCTE's 144 Hour Post-fertilization zebrafish Assay Score for Tail Malformation, Padilla Lab (AID 2284414)
Summary of the method: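 Wild-type zebrafish embryos, one per well in 200 uL 10% Hanks', dosed at 6-8 hpf, sealed, and kept at 26 C on a 14:10 h light cycle. Chemical was rinsed out at 5 dpf. Blinded brightfield scoring of tail defects followed at 6 dpf.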

[3] = CCTE_Padilla_ZF_Score.Blood_pooling: CCTE's 144 Hour Post-fertilization zebrafish Assay Score for Blood Pooling, Padilla Lab (AID 2284415)
Summary of the method: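 Wild-type outbred zebrafish embryos, one per well in 10% Hanks', exposed from 6–8 hpf in sealed plates at 26C on 14:10 h light:dark, rinsed at 5 dpf. Blinded stereomicroscope scoring of blood pooling at 6 dpf; gain-of-signal versus DMSO.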

[4] = CCTE_Padilla_ZF_Score.Any: CCTE's 144 Hour Post-fertilization zebrafish Assay Score for Any Mortality or Malformation, Padilla Lab (AID 2284416)
Summary of the method: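 Wild-type zebrafish embryos with chorions, one per well in 10% Hanks' from 6–8 hpf, dosed in sealed plates at 26 C, 14:10 h light:dark; rinsed at 5 dpf; blinded scoring at 6 dpf for death or malformation, versus DMSO.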

CN(CCO)S(=O)(=O)C(F)(F)C(F)(F)C(F)(F)C(F)(F)C(F)(F)C(F)(F)C(F)(F)C(F)(F)F
outcome [1]: inactive
outcome [2]: inactive
outcome [3]: inactive
AC50 [4]: 9.78 µM (active)

O=C(OC(=O)C(F)(F)C(F)(F)F)C(F)(F)C(F)(F)F
outcome [1]: inactive
outcome [2]: inactive
outcome [3]: inactive
outcome [4]: inactive

CCCCCCCCCCCCCCCCCC[N+](C)(C)Cc1ccccc1
outcome [1]: inactive

FC(F)(F)N1C(F)(F)C(F)(F)OC(F)(F)C1(F)F
outcome [1]: inactive
outcome [2]: inactive
outcome [3]: inactive
outcome [4]: inactive

COC(=O)C(F)(F)C(F)(F)C(F)(F)C(F)(F)C(F)(F)F
outcome [1]: inactive
outcome [2]: inactive
outcome [3]: inactive
outcome [4]: inactive

O=C1OC(=O)C(F)(F)C1(F)F
outcome [1]: inactive
outcome [2]: inactive
outcome [3]: inactive
outcome [4]: inactive

C=CC(C)(CCC=C(C)C)OC(C)=O (stereo unspecified)
outcome [1]: inactive

O=P(O)(O)CCC(F)(F)C(F)(F)C(F)(F)C(F)(F)C(F)(F)C(F)(F)F
outcome [1]: inactive
outcome [2]: inactive
outcome [3]: inactive
AC50 [4]: 25.6 µM (active)

FC(F)(F)C1(F)C(F)(F)C(F)(F)C(F)(F)C(F)(C(F)(F)F)C1(F)F (stereo unspecified)
outcome [1]: inactive
outcome [2]: inactive
outcome [3]: inactive
outcome [4]: inactive

OCCN1CN(CCO)CN(CCO)C1
outcome [1]: inactive

FC1(F)C=CC(F)(F)C1(F)F
outcome [1]: inactive
outcome [2]: inactive
outcome [3]: inactive
outcome [4]: inactive

CC(C)(c1ccc(Oc2ccc(N)cc2)cc1)c1ccc(Oc2ccc(N)cc2)cc1
outcome [1]: inactive

O=C(CC(=O)C(F)(F)C(F)(F)C(F)(F)F)c1cccs1
outcome [1]: inactive
outcome [2]: inactive
outcome [3]: inactive
AC50 [4]: 3.55 µM (active)

COC1=CC(=O)C[C@@H](C)[C@]12Oc1c(Cl)c(OC)cc(OC)c1C2=O
outcome [1]: inactive

— PubChem BioAssay (EPA / NIEHS)
